Data published in article PMC10668032, “Altered binding affinity of SIX1-Q177R correlates with enhanced WNT5A and WNT pathway effector expression in Wilms tumor”.
Over roughly 33,000 sequences, “e-score” has its median near -0.053; the highest 2% begin near 0.38. Shown is part of a subset that was picked to be rich in the highest values.

These sequences were tested against T1, SIX1 homeodomain (reference allele) (human, UniProt Q15475 108-198) (assay: universal protein binding microarray; Universal all-10-mer PBM (8x60K, AMADID 030236), 300 nM GST-tagged protein, Alexa Fluor 488 anti-GST; buffer, salt, pH and temperature not stated (as in Berger); high values mean tight binding). Details: protein: ivt; tags: N-terminal GST; dsDNA, one strand shown.
T1 sequence: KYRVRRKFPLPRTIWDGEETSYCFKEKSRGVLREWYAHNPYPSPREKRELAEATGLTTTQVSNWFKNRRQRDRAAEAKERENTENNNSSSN
In short: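 Duplicate protein binding microarrays (universal 'all 10-mer', 8×60K format) were incubated with GST-tagged homeodomains at 300 nM final concentration. Binding was quantified as 8-mer E-scores with the Universal PBM Analysis Suite.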

Q: For ACCGCTAT, which binding signal is on record?
A: 0.216 ± 0.0322 E-score

Q: CGATCCCA was tested. Which binding signal did it give?
A: 0.346 ± 0.0579 E-score

Q: For GACCGATA, which binding signal is on record?
A: 0.352 ± 0.0178 E-score

Q: With CCGGATCG as the sequence, how does the binding signal read?
A: 0.417 ± 0.0468 E-score

Q: How did the binding signal turn out when CTAGATAG was run?
A: 0.197 ± 0.0328 E-score

Q: For AGACGGGA, which binding signal is on record?
A: 0.2 ± 0.0154 E-score

Q: AATCCCAC was tested. Which binding signal did it give?
A: 0.158 ± 0.00675 E-score

Q: How did the binding signal turn out when GAGTATAA was run?
A: 0.179 ± 0.136 E-score

Q: CGGATAGA was tested. Which binding signal did it give?
A: 0.355 ± 0.012 E-score

Q: How did the binding signal turn out when GAGATCAC was run?
A: 0.368 ± 0.00856 E-score

Q: With CCGATCAG as the sequence, how does the binding signal read?
A: 0.24 ± 0.0341 E-score

Q: How did the binding signal turn out when ATATCGTC was run?
A: 0.382 ± 0.0428 E-score

Q: With TAATATAA as the sequence, how does the binding signal read?
A: 0.257 ± 0.0514 E-score

Q: With ACCAGATC as the sequence, how does the binding signal read?
A: 0.349 ± 0.0234 E-score

Q: With CGATGACA as the sequence, how does the binding signal read?
A: 0.18 ± 0.00711 E-score

Q: ATCGCGAT was tested. Which binding signal did it give?
A: 0.334 ± 0.0159 E-score

Q: Which binding signal does the source give for ATCTGATC here?
A: 0.419 ± 0.0129 E-score

Q: Which binding signal does the source give for CCTATCCA here?
A: 0.232 ± 0.0293 E-score

Q: For AGATCAAG, which binding signal is on record?
A: 0.232 ± 0.0888 E-score

Q: Which binding signal does the source give for ATACCAGG here?
A: 0.3772 ± 0.00332 E-score

Q: With AACTATAC as the sequence, how does the binding signal read?
A: 0.24 ± 0.0587 E-score

Q: How did the binding signal turn out when ACACCGCA was run?
A: 0.351 ± 0.043 E-score

Q: With CCTATCCC as the sequence, how does the binding signal read?
A: 0.291 ± 0.0369 E-score

Q: CATACCCA was tested. Which binding signal did it give?
A: 0.208 ± 0.066 E-score

Q: With CCGCATTA as the sequence, how does the binding signal read?
A: 0.157 ± 0.0248 E-score

Q: How did the binding signal turn out when GGATATTA was run?
A: 0.355 ± 0.0417 E-score

Q: For GTAGGCCA, which binding signal is on record?
A: 0.17 ± 0.0671 E-score

Q: AGGGATAA was tested. Which binding signal did it give?
A: 0.292 ± 0.0171 E-score

Q: How did the binding signal turn out when GGATTGTA was run?
A: 0.162 ± 0.0146 E-score

Q: How did the binding signal turn out when AATACTTC was run?
A: 0.2 ± 0.116 E-score

Q: For TATCGCAA, which binding signal is on record?
A: 0.33 ± 0.0108 E-score

Q: For AACCCGAT, which binding signal is on record?
A: 0.25 ± 0.0182 E-score

Q: For GGGGGATA, which binding signal is on record?
A: 0.4424 ± 0.00147 E-score

Q: CGATAGGC was tested. Which binding signal did it give?
A: 0.175 ± 0.0335 E-score

Q: How did the binding signal turn out when ATACATGG was run?
A: 0.3102 ± 0.0018 E-score

Q: With AATATACA as the sequence, how does the binding signal read?
A: 0.222 ± 0.0386 E-score

Q: With GTGTATGA as the sequence, how does the binding signal read?
A: 0.17 ± 0.0805 E-score

Q: ACATGATA was tested. Which binding signal did it give?
A: 0.426 ± 0.0281 E-score

Q: For ATACTTAG, which binding signal is on record?
A: 0.205 ± 0.0528 E-score

Q: Which binding signal does the source give for ACACCCTA here?
A: 0.31 ± 0.00433 E-score

Q: Which binding signal does the source give for ATAGGAGA here?
A: 0.185 ± 0.0295 E-score

Q: CGATCGTA was tested. Which binding signal did it give?
A: 0.212 ± 0.0626 E-score

Q: Which binding signal does the source give for ATGTGATC here?
A: 0.32 ± 0.0109 E-score

Q: ACCGGATA was tested. Which binding signal did it give?
A: 0.364 ± 0.00187 E-score

Q: With GATATCCA as the sequence, how does the binding signal read?
A: 0.452 ± 0.0127 E-score

Q: How did the binding signal turn out when ATTATCCC was run?
A: 0.274 ± 0.0711 E-score

Q: Which binding signal does the source give for AATATCCA here?
A: 0.2955 ± 0.00224 E-score

Q: How did the binding signal turn out when GCGTCTCA was run?
A: 0.209 ± 0.0176 E-score

Q: For GTGAGATA, which binding signal is on record?
A: 0.388 ± 0.0283 E-score

Q: How did the binding signal turn out when CATATGCC was run?
A: 0.162 ± 0.0394 E-score

Q: With CCAGATAC as the sequence, how does the binding signal read?
A: 0.409 ± 0.0168 E-score

Q: For GGTGATAA, which binding signal is on record?
A: 0.154 ± 0.0176 E-score

Q: With ACACCGCG as the sequence, how does the binding signal read?
A: 0.283 ± 0.0738 E-score

Q: For CATACCTA, which binding signal is on record?
A: 0.174 ± 0.0329 E-score

Q: CTATACCC was tested. Which binding signal did it give?
A: 0.369 ± 0.00624 E-score

Q: How did the binding signal turn out when GGATCAAA was run?
A: 0.372 ± 0.0497 E-score

Q: Which binding signal does the source give for AGTGTATC here?
A: 0.43 ± 0.00296 E-score

Q: GGATTAAA was tested. Which binding signal did it give?
A: 0.231 ± 0.111 E-score

Q: CGGTGTAG was tested. Which binding signal did it give?
A: 0.297 ± 0.025 E-score

Q: For AGGCGATA, which binding signal is on record?
A: 0.357 ± 0.00753 E-score

Q: Which binding signal does the source give for AGTAGATC here?
A: 0.321 ± 0.0238 E-score

Q: How did the binding signal turn out when ATACAGGA was run?
A: 0.228 ± 0.0565 E-score

Q: Which binding signal does the source give for CGAGGGGA here?
A: 0.164 ± 0.0583 E-score

Q: ATAGCACA was tested. Which binding signal did it give?
A: 0.169 ± 0.00707 E-score

Q: How did the binding signal turn out when ATATGCCG was run?
A: 0.211 ± 0.0327 E-score

Q: With CGCCTATC as the sequence, how does the binding signal read?
A: 0.218 ± 0.0337 E-score

Q: How did the binding signal turn out when CTTAATAC was run?
A: 0.281 ± 0.0535 E-score

Q: Which binding signal does the source give for TATACCAA here?
A: 0.347 ± 0.016 E-score

Q: For ATATCCAG, which binding signal is on record?
A: 0.373 ± 0.0215 E-score

Q: How did the binding signal turn out when ATACCCCA was run?
A: 0.43 ± 0.00878 E-score

Q: With ACCCCCTA as the sequence, how does the binding signal read?
A: 0.258 ± 0.0368 E-score

Q: For GCCCGATA, which binding signal is on record?
A: 0.33 ± 0.0332 E-score

Q: How did the binding signal turn out when TCGGATCA was run?
A: 0.4385 ± 0.00286 E-score

Q: With GATCATAA as the sequence, how does the binding signal read?
A: 0.306 ± 0.00493 E-score

Q: How did the binding signal turn out when AAATGAGA was run?
A: 0.16 ± 0.0635 E-score

Q: For GATTAGAA, which binding signal is on record?
A: 0.184 ± 0.0514 E-score

Q: CTCTGATA was tested. Which binding signal did it give?
A: 0.312 ± 0.08 E-score

Q: For ATATGATA, which binding signal is on record?
A: 0.443 ± 0.0314 E-score

Q: ATCAGGGC was tested. Which binding signal did it give?
A: 0.178 ± 0.0395 E-score

Q: With GATCCCGA as the sequence, how does the binding signal read?
A: 0.377 ± 0.0296 E-score

Q: With CAGTATCA as the sequence, how does the binding signal read?
A: 0.465 ± 0.0101 E-score

Q: ATACCCTA was tested. Which binding signal did it give?
A: 0.452 ± 0.00588 E-score

Q: How did the binding signal turn out when TATGCGAA was run?
A: 0.164 ± 0.0286 E-score

Q: How did the binding signal turn out when ATAGGGAT was run?
A: 0.395 ± 0.00975 E-score

Q: Which binding signal does the source give for AGATCACG here?
A: 0.306 ± 0.0143 E-score

Q: With AAACGGAT as the sequence, how does the binding signal read?
A: 0.364 ± 0.0337 E-score

Q: Which binding signal does the source give for CGATCGGC here?
A: 0.1802 ± 0.00119 E-score

Q: For CACTATCC, which binding signal is on record?
A: 0.295 ± 0.013 E-score

Q: Which binding signal does the source give for CTATCGGA here?
A: 0.289 ± 0.00216 E-score

Q: How did the binding signal turn out when GCTAGATA was run?
A: 0.255 ± 0.0399 E-score

Q: Which binding signal does the source give for AGCAATAC here?
A: 0.298 ± 0.00343 E-score

Q: With AATCCGCG as the sequence, how does the binding signal read?
A: 0.1997 ± 0.000431 E-score

Q: For ATCAGCGG, which binding signal is on record?
A: 0.171 ± 0.08 E-score

Q: With AGATCGCC as the sequence, how does the binding signal read?
A: 0.288 ± 0.0356 E-score

Q: Which binding signal does the source give for ATGAGATG here?
A: 0.243 ± 0.00629 E-score

Q: Which binding signal does the source give for GGGTGTCA here?
A: 0.4698 ± 0.00156 E-score

Q: ATTGATAC was tested. Which binding signal did it give?
A: 0.465 ± 0.0161 E-score

Q: With TCCGCCGA as the sequence, how does the binding signal read?
A: 0.252 ± 0.00841 E-score

Q: With ATCACTAA as the sequence, how does the binding signal read?
A: 0.166 ± 0.051 E-score

Q: How did the binding signal turn out when GACGTATA was run?
A: 0.213 ± 0.108 E-score

Q: Which binding signal does the source give for ATACACCC here?
A: 0.391 ± 0.00614 E-score

Q: With ACGATATC as the sequence, how does the binding signal read?
A: 0.454 ± 0.0379 E-score

Q: How did the binding signal turn out when CGAGATCA was run?
A: 0.287 ± 0.035 E-score

Q: With GTATCCAA as the sequence, how does the binding signal read?
A: 0.421 ± 0.0174 E-score
